106 compounds from PubChem BioAssay AID2289 (National Center for Advancing Translational Sciences (NCATS), 2010) can be followed below.

Hit rate of the full screen: of about 340,000 compounds, about 3,300 (0.97%) were called active. Not shown: some 9% with an inconclusive outcome. Calls follow the shape of the dose curve; as a rule, active = well fitted inhibition curve with a large enough effect; inconclusive = small, poorly fitted or top-dose-only effect, or effect the other way; inactive = flat fitted curve, though single readings scatter. Some of the results follow.
Potency is read from the fitted curve at half-maximal effect.

A short description of the assay: qHTS Assay for Modulators of miRNAs and/or Inhibitors of miR-21. Also: nearly all actives have a fitted effect of over 55% in size. As to conditions: HeLa miR-21-FLuc reporter, luciferase luminescence, 48 h; actives lower the signal. The essentials:
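HeLa cells endogenously expressing miR-21, stably carrying CMV-driven firefly luciferase with a downstream miR-21 binding site, 2000 cells/well. Titrations up to approximately 40 uM, 48 hours; luciferase luminescence read.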
Regarding `CCc1ccc2oc(-c3cc(N=Cc4cccc(OC)c4O)ccc3O)nc2c1`, the Potency was 0.656 µM (active).
The figure for `Cc1cc(C(=O)Nc2ccccc2)oc(=O)c1` is 6.56 µM (active).
The figure for `O=C1NC(c2ccc(Br)cc2)=N/C1=C/c1ccco1` is 0.927 µM (active); for `COc1ccc(-c2noc(-c3ccccc3Cl)n2)cc1OC` it is 1.47 µM (active).
The figure for `Cc1cc2nc(N)sc2cc1[N+](=O)[O-]` is 14.7 µM (active); for `O=C(O)c1cc(N/N=C/C=C/c2ccccc2[N+](=O)[O-])ccc1Cl` it is 3.29 µM (active).
As to `O=C(Nc1ccn(Cc2ccccc2)n1)c1n[nH]c([N+](=O)[O-])c1Cl`, the Potency is 2.07 µM (active).
The figure for `COc1ccc(/C(C)=N/Nc2cccc(C(=O)O)c2)cc1OC` is 10.4 µM (active); for `Cc1ccc(Cn2cnc3nc4c(cc3c2=O)CCCC4)cc1` it is 8.26 µM (active); for `COc1ccccc1C(=O)N=c1sc2c(C)ccc(OC)c2n1C` it is 3.69 µM (active).
On to `O=c1oc2ccccc2cc1-c1nc(-c2cccs2)no1`, for which the Potency is 1.17 µM (active).
The figure for `COC(=O)c1sc(-c2ccc(C(C)(C)C)cc2)cc1NC(=O)COCC(=O)O` is 11.7 µM (active); for `CC(=O)c1c(C)nc(Nc2nc3ccccc3s2)nc1C` it is 0.736 µM (active); for `O=C1c2ccccc2-c2nc3ccccc3cc21` it is 1.47 µM (active).
The figure for `C#CC(C)(C)NC(=O)c1ccc(-c2ccccc2F)cc1` is 5.85 µM (active); for `O=C(NNC(=S)Nc1ccc(Br)cc1Cl)c1ccco1` it is 3.29 µM (active); for `COc1ccc(-c2csc(C3=C(O)CN(CCCN4CCCC4=O)C3=N)n2)cc1OC` it is 16.5 µM (active).
Regarding `CCOC(=O)c1c(N)sc(C(=O)OCCOC)c1C`, the Potency is 18.5 µM (active).
The figure for `COCCN(CCOC)S(=O)(=O)c1ccc(C(=O)Nc2sc3c(c2C(N)=O)CCCCC3)cc1` is 5.21 µM (active); for `CCc1ccc2[nH]c(C(=O)Nc3ccc(Br)c(C)n3)cc2c1` it is 1.65 µM (active).
The figure for `CNC(=O)c1ccc2nc(CCc3ccccc3)oc2c1` is 5.85 µM (active).
With `Cc1nn(-c2ccccc2)c(N)c1-c1ccccc1`, the Potency was 6.56 µM (active).
As for `O=C(O)c1ccccc1N/N=C/c1cc(Br)cc(Br)c1O`, the Potency was 2.07 µM (active).
Take `COc1cc(/C=C2\Oc3cc(O)ccc3C2=O)ccc1O`: the Potency was 5.21 µM (active).
As to `CCCc1ccc2oc(C(=O)N(C)Cc3ccn[nH]3)c(C)c2c1`, the Potency was 10.4 µM (active).
For `CCOC(=O)c1ccccc1N/C=C/C(=O)c1cccs1` the value was 9.27 µM (active); for `O=C(NC(=S)Nc1ccccc1C(=O)O)c1ccc(-c2ccc(Br)cc2)o1`, 11.7 µM (active); for `O=C(Nc1cccc2ccccc12)c1onc2c1CCCC2`, 5.85 µM (active).
For `O=C1/C(=C/c2ccco2)CCc2ccccc21` the value was 18.5 µM (active); for `Cc1ccccc1-c1nc(Cc2ccccc2)no1`, 14.7 µM (active).
The figure for `Cc1ccc(OC(=O)c2cccc(S(=O)(=O)N3CCCC3)c2)c(-n2nc3ccccc3n2)c1` is 2.61 µM (active).
Regarding `Cc1ccc(Nc2nc(N)nc(CSC(=S)N3CCOCC3)n2)c(C)c1`, the Potency is 10.4 µM (active).
The figure for `O=C1CCn2nc(-c3ccc(Cl)cc3)cc2N1` is 6.56 µM (active); for `N/C(=N\OC(=O)COc1ccccc1)c1ccccn1` it is 5.21 µM (active).
The figure for `CC1CCN(C(=O)CSc2nc3ccccc3[nH]2)CC1` is 2.93 µM (active).
The figure for `N/C(=N\OC(=O)C12CC3CC(CC(C3)C1)C2)c1ccccn1` is 5.21 µM (active).
Turning to `Clc1ccccc1OCc1nnc(-c2ccccc2)o1`, the Potency is 7.36 µM (active).
The figure for `Cc1cc(OCc2cc(C(=O)N3CCCCCC3)no2)cc(C)c1Cl` is 5.85 µM (active); for `CC(CNC(=O)c1ccc2c(c1)nc1n2CCOC1)c1ccccc1` (stereo unspecified) it is 13.1 µM (active); for `COCCCNC(=S)N/N=C/c1ccc(N(C)C)cc1Cl` it is 5.85 µM (active).
The figure for `Cc1nn(-c2cccc([N+](=O)[O-])c2)c(N)c1-c1ccccc1` is 4.14 µM (active); for `COc1ccc(-c2coc3cc(O)cc(O)c3c2=O)cc1OC` it is 13.1 µM (active); for `COc1ccccc1C(=O)Nc1nnc(SCC(=O)NC2CCCC2)s1` it is 0.414 µM (active).
The figure for `COc1ccc(/C=N/n2c(N)nc3ccccc32)cc1OC` is 16.5 µM (active); for `O=C(Oc1ccc2c(c1)OCO2)c1ccc(F)cc1Cl` it is 16.5 µM (active); for `COc1ccccc1-c1cnn2c(NC3CCCC3)cc(C)nc12` it is 5.85 µM (active).
For the compound `COc1ccc(/C(C)=N/Nc2ccccc2Cl)c(O)c1`, the Potency is 8.26 µM (active).
For `O=C(Nc1ccc(-c2nc3ccccc3s2)c(OC(=O)c2ccccc2)c1)c1ccccc1` the value was 0.329 µM (active).
Consider `COc1ccccc1-c1ccc(NC2CCCC2)nn1`, for which the Potency is 13.1 µM (active).
The figure for `O=C(/C=C/c1ccccc1)NCCC1=CCCCC1` is 5.85 µM (active).
On to `Oc1ccccc1CNc1cccc2cccnc12`, for which the Potency was 18.5 µM (active).
The figure for `COc1ccccc1N1CCN(/N=C/c2cccc(Cl)c2)CC1` is 6.56 µM (active).
The figure for `COC(=O)N/N=C\c1c(C)nn(-c2ccccc2)c1Cl` is 7.36 µM (active); for `COc1cccc(C2(O)CC(C(F)(F)F)=NN2C(=O)c2ccccn2)c1` (stereo unspecified) it is 13.1 µM (active); for `Cc1ccc(SC[C@H](CC(C)C)N2CCN(C)CCC2=O)cc1` it is 10.4 µM (active).
For `O=C(N/N=C/c1ccccc1[N+](=O)[O-])c1cccs1` the value was 2.93 µM (active).
On to `COc1cc(/C=N/Nc2ccc(C(=O)O)cc2)cc(OC)c1OC`, for which the Potency was 2.33 µM (active).
As for `Cc1nn(CC(=O)Nc2ccccc2C(F)(F)F)c(=O)c2cccn12`, the Potency was 16.5 µM (active).
On to `c1cn2c(Nc3ccc4c(c3)OCCO4)c(-c3ccc(N4CCOCC4)cc3)nc2cn1`, for which the Potency is 6.56 µM (active).
For `COc1cccc(CNc2nc3nc(C)c(Cl)c(C)n3n2)c1` the value was 10.4 µM (active).
For `CC1(C)CC(=O)c2c(O)cc(OCc3ccc(Br)cc3)cc2O1` the value was 3.29 µM (active); for `Cn1nc(NC(=O)C(F)(F)F)c2ncc(-c3ccc(Cl)cc3)nc21`, 9.27 µM (active).
The figure for `C/C(=C\C(=O)c1ccccc1)Nc1cccc(O)c1` is 4.65 µM (active); for `Cc1ccccc1-c1nc2cc(NC(=O)C3CC3)ccc2o1` it is 0.414 µM (active); for `O=C(NC1CCCC1)c1cc(-c2ccc(Cl)cc2Cl)on1` it is 5.21 µM (active).
In the case of `COc1ccnc(Oc2ccc3ccccc3c2)c1C#N`, the Potency was 2.93 µM (active).
For `O=C(NC1CC(=O)c2sccc21)c1ccc(Cl)cc1Cl` (stereo unspecified) the value was 13.1 µM (active).
The figure for `Cc1cccc2c1-c1sc(C(=O)Nc3ccccc3C(N)=O)cc1CO2` is 0.165 µM (active); for `COC(=O)c1c(-c2cccs2)csc1NC(=O)c1cccc(Cl)c1` it is 0.656 µM (active).
The figure for `O=C(Cn1cnc2ccccc2c1=O)c1ccc(Br)cc1` is 5.21 µM (active).
`Cc1cc(C)cc(NC(=O)c2oc3ccc4c(c3c2C)C(=O)CC(C)(C)O4)c1`: the Potency was 0.826 µM (active).
The figure for `Brc1ccc(-c2cn3cc(Cc4ccccc4)sc3n2)cc1` is 0.329 µM (active).
The figure for `O=C(O)c1ccc(N/N=C/C2=Cc3ccccc3OC2)cc1` is 1.17 µM (active); for `CCOC(=O)Nc1sc2c(c1C#N)CCC(C)C2` (stereo unspecified) it is 5.21 µM (active); for `Clc1ccc(OCc2cn3cccnc3n2)c2ncccc12` it is 14.7 µM (active).
The figure for `O=C(NCCCn1ccnc1)c1cc(-c2cccs2)on1` is 14.7 µM (active); for `O=C(NC1CCCC1)c1cc(-c2ccc(F)cc2)on1` it is 1.85 µM (active); for `N/C(=N\OC(=O)c1ccc2ccccc2c1)c1ccncc1` it is 0.585 µM (active).
In the case of `Cc1cc(Cl)c2oc(C(=O)N(C)CC3CCOCC3)c(C)c2c1`, the Potency was 14.7 µM (active).
The figure for `CC(C)c1ccc(N(C(=O)c2ccco2)C(C(=O)NC2CCCC2)c2ccncc2)cc1` (stereo unspecified) is 6.56 µM (active).
For `Cc1cc(OCc2nc3ccccc3s2)ccc1N` the value was 1.17 µM (active).
For `OCc1cc(Br)ccc1OCc1nc2ccccc2s1` the value was 1.65 µM (active).
For `NC(=O)c1ccccc1OCc1nc2ccccc2s1`, the Potency was 1.47 µM (active).
Turning to `O=C(O)c1ccccc1OCc1nc2ccccc2s1`, the Potency was 3.29 µM (active).
For the compound `Cc1ccc2c(c1)COc1c3ccc(C(=O)NCCO)cc3nn1-2`, the Potency is 5.21 µM (active).
For `CC(C)[C@@H](CO)NC(=O)c1ccc2c3n(nc2c1)-c1ccc(Cl)cc1CO3` the value was 1.85 µM (active); for `O=C(NCCO)c1ccc2c3n(nc2c1)-c1ccc(Cl)cc1CO3`, 9.27 µM (active).
The figure for `O=C(Nc1sc2c(c1C(=O)NCc1ccco1)CCCC2)c1cc(=O)c2ccccc2o1` is 5.85 µM (active).
Turning to `COc1ccc(OCc2cc(C(=O)N(C)Cc3nnc(C)o3)no2)c(Cl)c1`, the Potency was 14.7 µM (active).
On to `Cc1cc(CN(C)C(=O)c2cc(COc3ccc(F)cc3Cl)on2)n[nH]1`, for which the Potency is 10.4 µM (active).
For `Cc1nnc(CN(C)C(=O)c2cc(COc3ccc(F)cc3Cl)on2)o1` the value was 13.1 µM (active); for `O=[N+]([O-])c1cccc(-c2ccc(C(=S)N3CCOCC3)o2)c1`, 1.04 µM (active); for `N#CCCN1CCN(C(=S)c2ccc(-c3cccc(Cl)c3)o2)CC1`, 13.1 µM (active).
For `S=C(c1ccc(-c2cccc(Cl)c2)o1)N1CCCCC1`, the Potency was 1.31 µM (active).
`S=C(c1ccc(-c2ccc(Cl)c(Cl)c2)o1)N1CCOCC1`: the Potency is 1.47 µM (active).
For `S=C(c1ccc(-c2cccc(Cl)c2)o1)N1CCOCC1` the value was 3.69 µM (active); for `COCCN=C1NN=C(c2ccc(C)c([N+](=O)[O-])c2)CS1`, 4.14 µM (active).
For `C=C(C)CSc1nncn1/N=C/c1ccc(OC)cc1` the value was 11.7 µM (active).
For `C=CCSc1nncn1/N=C/c1ccc(OC)cc1` the value was 2.61 µM (active); for `Cn1cccc1-c1nc2ccc([N+](=O)[O-])cc2[nH]1`, 2.07 µM (active).
Turning to `O=[N+]([O-])c1ccc2nc(-c3ccncc3)[nH]c2c1`, the Potency was 18.5 µM (active).
The figure for `Fc1cc2nc(-c3ccncc3)[nH]c2cc1F` is 16.5 µM (active); for `CC1CCn2c(nc3cc(C(=O)NCc4ccccc4)ccc32)C1` (stereo unspecified) it is 7.36 µM (active).
In the case of `COc1cc(OC)cc(C(=O)Nc2ccc3nc4n(c(=O)c3c2)CCCCC4)c1`, the Potency was 2.33 µM (active).
Consider `Cc1ccc(CNC(=O)c2ccc3c(c2)nc2n3CCCC2)cc1`, for which the Potency was 18.5 µM (active).
For `COc1ccc(-c2cc3nc4n(c(=O)c3s2)CCCCC4)cc1` the value was 0.369 µM (active).
